Measured values: PubChem BioAssay

Test system: Sonic hedgehog protein (Shh)
Experiment: small-molecule binders of Shh protein, primary screen, biochemical, small-molecule microarray, 635/667 nm fluorescence (AID 1151);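 also: Shh protein binding to compounds spotted on small-molecule microarray slides; score combines spot fluorescence intensity with signal-to-noise across triplicate slides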
Conditions: small-molecule microarray binding, 635 nm fluorescence; higher = more signal

Point of comparison: COc1c(C)cc(-c2cc3c(c(-c4ccc(Oc5ccccc5)cc4)n2)[Si](C(C)C)(C(C)C)OC3)cc1C, composite z-score 0.205. Against it:
- CC(C)C[C@@H]1NC(=O)[C@H]2C[C@@H](C(=O)NCCCCCCNC(=O)CS)[C@@H](c3cccc(OCCO)c3)N2C1=O — higher, 2.13
- CC(C)NC(=O)[C@@]1(Cc2ccccc2I)c2ccccc2C(=O)N(Cc2ccccc2)[C@H]1c1ccc(CO)cc1 — higher, 1.39
- O=C1O[C@H](c2ccccc2)[C@H](c2ccccc2)N2[C@H]1[C@@H](C(=O)N1CCN(c3ncccn3)CC1)[C@]1(C(=O)Nc3ccccc31)[C@H]2c1ccc(OCCO)cc1 — higher, 1.98
- COc1ccc(CCNC(=O)[C@@]2(Sc3ccc(C)cc3)CC(=O)N(Cc3ccccc3Cl)[C@@H]2c2ccc(CO)cc2I)cc1 — lower, 0.153
- CN(C)C(=O)[C@]1(CCC(=O)OC(C)(C)C)N=C(c2ccc(OCCCO)cc2)O[C@@H]1c1ccccc1N=[N+]=[N-] — lower, -0.149
- CC(=O)NCCCC[C@@H]1NC(=O)[C@@H]2C[C@H](C(=O)NCCCCN(C)C)[C@H](c3ccc(O)cc3)N2C1=O — higher, 0.54
- CC(C)CNC(=O)[C@@]1(c2ccc([N+](=O)[O-])cc2)CC(=O)N(CC23CC4CC(CC(C4)C2)C3)[C@@H]1c1ccc(CO)cc1 — higher, 1.04
- Cc1ccc(F)cc1S(=O)(=O)N[C@@H]1CCN(Cc2ccc(-c3ccccc3)cc2)C1 — higher, 0.98
- CC(C)(C)OC(=O)CC[C@]1(C(=O)N2CCCCC2)N=C(c2ccc(OCCCO)cc2)O[C@H]1c1ccccc1N=[N+]=[N-] — higher, 0.837
- COC(=O)c1ccc(C(O)C2C=CC3C(=O)N(C)C(=O)C3N2NC(=O)OC(C)(C)C)o1 (stereo not given) — lower, 0.112
- CCCCCCCCCCC(O)C1C=CC2C(=O)N(Cc3ccccc3)C(=O)C2N1n1cnnc1 (stereo not given) — lower, -0.778
- CCOC(=O)C1=CC[C@@H](c2ccccc2)N(S(=O)(=O)c2ccc(C)cc2)[C@H]1C(=O)OCC — lower, -0.189
- CCCNC(=O)[C@@]1(c2ccc([N+](=O)[O-])cc2)CC(=O)N(CC23CC4CC(CC(C4)C2)C3)[C@@H]1c1ccc(CO)cc1 — higher, 0.34
- COCCOC(=O)N1C(=O)[C@@]2(c3ccccc31)[C@H](C(=O)NC[C@H](O)c1ccccc1)[C@H]1C(=O)O[C@H](c3ccccc3)[C@H](c3ccccc3)N1[C@@H]2c1ccc(OCCO)cc1 — higher, 2.29
- CCCCC=C[C@@H](NC(=O)c1ccco1)c1ccccc1 — lower, 0.0154
- CC(=O)NCCCC[C@@H]1NC(=O)[C@H]2C[C@@H](C(=O)NCCCCCC[N+](C)(C)C)[C@@H](c3cccc(OCCO)c3)N2C1=O — higher, 2.26
- O=C(CS)NCCCCCCNC(=O)[C@H]1C[C@H]2C(=O)NCC(=O)N2[C@H]1c1ccc(O)cc1 — higher, 0.518
- COC(=O)[C@@]1(Cc2ccc(OC)cc2)[C@H]2c3cc(C(=O)N(C)C)n(Cc4c(OC)[nH]cc(C)c4=O)c3C[C@H]2CN1C(=O)c1ccccc1 — lower, -1.1
- CS(=O)(=O)CCOC(=O)C1=CC(c2ccc(CO)cc2)=CC(C2CC2)N(Cc2cc3c(cc2Br)OCO3)C=C1C(=O)OCCS(C)(=O)=O (stereo not given) — higher, 0.595
- C=CCOC(=O)[C@H]1[C@@H]2C(=O)O[C@@H](c3ccccc3)[C@@H](c3ccccc3)N2[C@@H](c2ccc(OCCOC(=O)[C@@H]3C[C@@H]4C(=O)N5CCC[C@H]5C(=O)N4[C@@H]3c3ccc(O)cc3)cc2)[C@]12C(=O)Nc1ccccc12 — higher, 1.23
- O=C1O[C@@H](c2ccccc2)[C@@H](c2ccccc2)N2[C@@H](c3ccccc3OCCO)[C@]3(C(=O)Nc4ccc(C#CC5(O)CCCCCC5)cc43)[C@@H](C(=O)Nc3nc4ccccc4s3)[C@H]12 — higher, 0.902
- COCC(=C=CC[C@@H](O)c1ccc(CO)o1)CCO — higher, 2.2
- CC(C)CNC(=O)[C@@H]1c2ccccc2C(=O)N(Cc2cc(C(F)(F)F)cc(C(F)(F)F)c2)[C@H]1c1ccc(CO)cc1 — lower, -0.22
- C=CCOC(=O)[C@H]1[C@@H]2C(=O)O[C@@H](c3ccccc3)[C@@H](c3ccccc3)N2[C@@H](c2ccc(OCCOC(=O)[C@@H]3C[C@@H]4C(=O)NCC(=O)N4[C@@H]3c3ccc(O)cc3)cc2)[C@]12C(=O)Nc1ccccc12 — higher, 2.28
- COC(=O)[C@@]1(Cc2ccccc2)[C@H]2c3cc(C(=O)N4CCCC4)n(C)c3C[C@H]2CN1C(=O)c1ccccc1 — lower, -0.157
- CC(C)Cc1ccc(CN2CC[C@@H](NS(=O)(=O)c3ccccc3)C2)cc1 — higher, 1.45
- CC(=O)Nc1cc(Br)ccc1C(=O)O — lower, -0.402
- COC(=O)[C@@]1(Cc2ccccc2N=[N+]=[N-])COC(c2ccc(OCCCO)cc2)=N1 — lower, -0.0614
- NC(=O)NCC#Cc1ccc2c(c1)[C@]1(C(=O)N2)[C@H](C(=O)NC[C@H](O)c2ccccc2)[C@H]2C(=O)O[C@H](c3ccccc3)[C@H](c3ccccc3)N2[C@@H]1c1ccc(O)cc1 — higher, 1.02
- CCOC(=O)C[C@H]1[C@H](OC(=O)c2ccc(-c3ccccc3)cc2)[C@@H](NC(=O)Cc2ccc(OC)cc2)c2cc(OCCCO)ccc2N1C(=O)c1ccc2ccccc2n1 — lower, -0.525
- COc1cccc(C(=O)O[C@H]2CC[C@]3(C)C4=C(CCC3C2(C)C)[C@]2(C)CC[C@H]([C@H](C)CCCC(C)C)[C@@]2(C)CC4)c1 (stereo not given in full) — higher, 0.425
- O=C/C=C/c1ccc2c(c1)OCO2 — higher, 0.504
- O=C1C=CC(=O)[C@@H]2CC(COc3ccccc3)=C3[C@@H](CCc4ccccc4)OB(O)C[C@@H]3[C@H]12 — higher, 1.3
- O=C1O[C@@H](c2ccccc2)[C@@H](c2ccccc2)N2[C@@H](c3ccc(O)cc3)[C@]3(C(=O)Nc4ccc(C#CC5(O)CCCCCC5)cc43)[C@@H](C(=O)N3CCCCCCC3)[C@H]12 — higher, 2.27
